Test results: PubChem BioAssay

assay: differential killing of epithelial or mesenchymal cells, primary screen, imaging, PC-3E GFP, TEM4-18 mCherry, co-culture (AID 1345086); conditions: imaging cell counts, measured here: epithelial PC-3E GFP cell survival, at 1 µM;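 also: cells exposed to compound for 72 h before imaging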

Compound	normalised cell number
Cc1c(O)c(O)cc2oc3cc(O)cc(O)c3c(=O)c12	1.06
COC(=O)/C=C/C(C)=C/C=C/C(C)=C/C=C/C=C(C)/C=C/C=C(C)/C=C/C(=O)O	1.29
COC(=O)CNC(=O)c1ccc([C@H](O)c2ccccc2)cn1	1
O=C(O)CCC(=O)OC1C(CO)O[C@H](Sc2ccccc2)[C@H]2NC(=O)O[C@@H]12 (some centres not stated)	0.84
CC(C)(C)OC(=O)NCCCC(NC(=O)C(Cc1ccccc1)NC(=O)OC(C)(C)C)C(=O)O (configuration not stated)	1.24
CC(=O)OC1(C)CC[C@@]23CC1C(C)(C)[C@@H]2CC[C@H]3C (some centres not stated)	1.16

same assay, conditions: imaging cell counts, measured here: mesenchymal TEM4-18 mCherry cell survival, at 1 µM

Compound	normalised cell number
COC(=O)C[C@H]1C(C)(C)C(=O)[C@@H]2CC3=C4CC(=O)O[C@@H](c5ccoc5)[C@]4(C)CCC3C1(C)C2=O (some centres not stated)	0.78
COC(=O)CC1C(C)(C)C(OC(C)=O)[C@@H]2[C@@H](OC(C)=O)[C@]34O[C@@]2(O)C1(C)C3CC[C@]1(C)C4=CC(=O)O[C@H]1c1ccoc1 (some centres not stated)	0.95
COC1O[C@@H]2O[C@]3(C)CC[C@H]4[C@H](C)CC[C@@H]([C@H]1C)[C@@]24OO3 (some centres not stated)	0.67
C[C@@H]1O[C@@H](O[C@H]2[C@@H](Oc3cc(O)c4c(c3)O[C@H](c3ccc(O)cc3)CC4=O)O[C@H](CO)[C@@H](O)[C@@H]2O)[C@H](O)[C@H](O)[C@H]1O	1.04
CC1=C2[C@](C)(C=CC1=O)C[C@H](O)[C@H]1[C@H](C)C(=O)O[C@]21C	1.15
C=CC(C)(C)c1ccc2[nH]c3c(c2c1)C[C@@H]1CC[C@@]2(O)C4=CC(=O)[C@@H]5O[C@@]4(CC[C@]2(C)[C@@]31C)OC5(C)C	1.01
